# Unmarked numbers belong to inactive results. Records with an inconclusive call do not appear. A call without a number means that no potency is given here. The source made the active and inactive calls. Unless noted, calls follow the shape of the full dose curve.
# Tests used:
# [1] = Nuclear factor erythroid 2-related factor 2/antioxidant responsive element (Nrf2/ARE) small molecule agonists: qHTS cell viability counter screen in human keratinocytes (AID 1919968; active = well fitted curve in the direction sought with a large enough effect in the repeat runs; an effect the other way counts as inactive or inconclusive; also: nearly all actives have a fitted effect of over 55% in size; also: potency is read from the fitted curve at half-maximal effect)
# Summary of the method: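 Measured as CellTiter-Fluor fluorescence, this readout tracks cytotoxicity in the same wells as the ARE-luciferase screen. HaCaT reporter cells (1,500/well) received compounds after a 5 h pre-incubation and were exposed for 23 h.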
# [2] = Nuclear factor erythroid 2-related factor 2/antioxidant responsive element (Nrf2/ARE) small molecule agonists: luciferase reporter gene qHTS assay in human keratinocytes (AID 1919969); also: nearly all actives have a fitted effect of over 35% in size; also: potency is read from the fitted curve at half-maximal effect
# [3] = biological target: Gonadotropin-releasing hormone receptor (Homo sapiens) (UniProt P30968); assay: Human gonadotropin-releasing hormone receptor (GnRHR) small molecule agonists, calcium flux assay in GnRHR-HEK293 cells (AID 1920063); also: nearly all actives have a fitted effect of over 35% in size
# Summary of the method: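 Fluorescence kinetics (480 nm excitation, 540 nm emission; 3 min, 1 s steps) report calcium mobilisation in human GnRHR-HEK293 cells in agonist mode. Dye incubation: 1 h, 37 C.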
# [4] = biological target: KiSS-1 receptor (Homo sapiens) (UniProt Q969F8); assay: Human kisspeptin (KISS1R) small molecule agonists, calcium flux assay in KISS1R-HEK293 cells (AID 1920064; active = well fitted curve in the direction sought with a large enough effect in the repeat runs; an effect the other way counts as inactive or inconclusive)
# Summary of the method: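 Measures KISS1R agonism through calcium-sensitive dye fluorescence in stably transfected HEK293 cells, read for 3 min after pin-tool compound delivery; 15-point titrations in triplicate.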
# [5] = G protein-coupled receptor (GPCR) small molecule agonists, calcium flux assay: HEK293 wild type cell line counter screen (AID 1920065)
# Summary of the method: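 Readout: fluorescence at 480 nm excitation/540 nm emission, sampled at 1 s intervals for 3 min. Cells had been cultured 18 h, then dye-loaded 1 h at 37 C before compound or ATP addition.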
# [6] = p53 small molecule agonists, cell-based qHTS assay with human liver microsomes (AID 1963577);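 also: p53 response element beta-lactamase reporter cells with liver microsomes plus NADPH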
# Summary of the method: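 16 h, 37 C exposure of p53RE-bla cells to compounds with human liver microsomes and NADPH (0.5 mg/mL final each); detection via LiveBLAzer mixture, 2 h dark at room temperature.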
# [7] = p53 small molecule agonists, cell-based qHTS assay with rat liver microsomes (AID 1963578)
# Summary of the method: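 With rat liver microsomes and NADPH present (0.5 mg/mL final each), p53RE-bla cells are treated with compound for 16 h at 37 C. LiveBLAzer detection mixture is then applied for 2 h at room temperature in the dark.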
# [8] = p53 small molecule agonists, cell-based qHTS assay with rat liver microsomes: qHTS cell viability counter screen (AID 1963580); also: nearly all actives have a fitted effect of over 45% in size; also: potency is read from the fitted curve at half-maximal effect
# Summary of the method: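 p53RE-bla HCT-116 cells were exposed 16 h at 37 C to compounds with rat liver microsomes (0.5 mg/mL) and NADPH (0.5 mg/mL). Viability was measured in the same wells as ATP content by CellTiter-Glo luminescence.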
# [9] = p53 small molecule agonists, cell-based qHTS assay: qHTS cell viability counter screen (AID 1963581); also: nearly all actives have a fitted effect of over 45% in size; also: potency is read from the fitted curve at half-maximal effect
# Summary of the method: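 In the same plates used for the p53 bla reporter, HCT-116 cells given compounds for 16 h at 37 C received CellTiter-Glo; luminescence was recorded 30 min later at room temperature.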
# [10] = p53 small molecule agonists, cell-based qHTS assay (AID 1963582; active = well fitted activation curve with a large enough effect in the signal ratio in the repeat runs, not every such curve was filed as active; the % refers to the signal ratio)
# Summary of the method: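 Compounds are pin-transferred in DMSO onto p53RE-bla cells and incubated 16 h at 37 C. The B/G FRET beta-lactamase substrate is then applied for 2 h at RT and fluorescence recorded.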
# [11] = biological target: 5-hydroxytryptamine receptor 2A (Homo sapiens) (UniProt P28223); assay: 5-hydroxytryptamine receptor 2A (HTR2A) small molecule antagonists, cell-based qHTS assay (AID 1963586); also: nearly all actives have a fitted effect of over 45% in size; also: potency is read from the fitted curve at half-maximal effect
# Summary of the method: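 Antagonist-mode intracellular calcium assay: DOI (4 nM) added after 5 min compound pre-incubation at room temperature to dye-loaded HTR2A-CHO cells. Fluorescence followed for 3 min, sampled every second.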
# [12] = biological target: 5-hydroxytryptamine receptor 2A (Homo sapiens) (UniProt P28223); assay: 5-hydroxytryptamine receptor 2A (HTR2A) small molecule agonists, cell-based qHTS assay (AID 1963587); also: nearly all actives have a fitted effect of over 30% in size
# Summary of the method: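 CHO cells stably expressing human HTR2A, plated 18 h, loaded with calcium dye 1 h at 37 C. Agonist mode: compounds added and intracellular calcium fluorescence recorded kinetically for 2 min at 1 sec intervals.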
# [13] = biological target: Muscarinic acetylcholine receptor M1 (Homo sapiens) (UniProt P11229); assay: Cholinergic receptor muscarinic 1 (CHRM1) small molecule antagonists, cell-based qHTS assay (AID 1963588); also: nearly all actives have a fitted effect of over 40% in size; also: potency is read from the fitted curve at half-maximal effect
# Summary of the method: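 CHRM1-CHO calcium-flux assay, antagonist mode. Cells were seeded 18 h, dye-loaded 1 h at 37 C and given compound for 5 min at RT, then acetylcholine was added at 50nM. FDSS fluorescence was read 3 min; 15 concentrations, three runs.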
# [14] = biological target: Muscarinic acetylcholine receptor M1 (Homo sapiens) (UniProt P11229); assay: Cholinergic receptor muscarinic 1 (CHRM1) small molecule agonists, cell-based qHTS assay (AID 1963589); also: nearly all actives have a fitted effect of over 35% in size
# Summary of the method: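 Each compound was tested at 15 concentrations across three independent runs on dye-loaded CHO cells stably expressing human CHRM1, reading intracellular calcium fluorescence kinetically at 1 sec intervals.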
# [15] = cAMP Responsive Elements (CRE) small molecule agonists, cell-based qHTS assay (AID 1963590)
# Summary of the method: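 Cell line: CRE-bla HEK 293T; medium DMEM/10% dialyzed FBS/0.1 mM NEAA/1 mM pyruvate/25 mM HEPES; 3 h compound exposure; beta-lactamase FRET readout after 2 h substrate loading at RT.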
# [16] = cAMP Responsive Elements (CRE) small molecule antagonists, cell-based qHTS assay (AID 1963591; active = well fitted inhibition curve with a large enough effect in the signal ratio in the repeat runs, not every such curve was filed as active; the % refers to the signal ratio)
# Summary of the method: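 Inhibition of NKH477-driven (0.25 uM final) CRE-beta-lactamase signal in HEK293T cells, 3 h compound exposure at 37 °C, detected by FRET substrate fluorescence.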
# [17] = biological target: D(2) dopamine receptor (Homo sapiens) (UniProt P14416); assay: Dopamine D2 receptor (DRD2) small molecule antagonists, cell-based qHTS assay (AID 1963595; active = well fitted inhibition curve with a large enough effect in the signal ratio in the repeat runs, with a control signal flat; the % refers to the signal ratio)
# Summary of the method: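 Readout: HTRF cAMP, cAMP-d2 competing with cellular cAMP for anti-cAMP cryptate, read after 1 h. Cells: DRD2-HEK293. Conditions: 0.1 mM Ro20-1724, 12 nM quinpirole, 200 nM NKH477, 30 min RT.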
# [18] = biological target: Beta-2 adrenergic receptor (Homo sapiens) (UniProt P07550); assay: Adrenergic beta2 receptor (ADRB2) small molecule antagonists, cell-based qHTS assay (AID 1963592); also: series mostly up to about 92 µM; nearly all actives have a fitted effect of over 50% in size
# Summary of the method: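 Cells (CHO, stable ADRB2 overexpression) incubated 18-20hr at 37C; compounds added from DMSO; agonist mix (1nM isoproterenol, 100uM IBMX, 25uM Ro-20-1724) added; 0.5hr RT; d2-cAMP and anti-cAMP-cryptate added; 1hr RT; 665/615 nm read.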
# [19] = biological target: D(2) dopamine receptor (Homo sapiens) (UniProt P14416); assay: Dopamine D2 receptor (DRD2) small molecule agonists, cell-based qHTS assay (AID 1963594); also: nearly all actives have a fitted effect of over 35% in size; also: potency is read from the fitted curve at half-maximal effect
# Summary of the method: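 HEK293 cells stably expressing human DRD2, pre-treated with PDE inhibitor Ro20-1724 (0.1 mM final) and compound 10 min at room temperature, then stimulated with NKH477 (200nM […]) for 30 min. cAMP read by HTRF (665/620 nm).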
# Sequence of KiSS-1 receptor (Homo sapiens) (Q969F8 whole entry, looked up): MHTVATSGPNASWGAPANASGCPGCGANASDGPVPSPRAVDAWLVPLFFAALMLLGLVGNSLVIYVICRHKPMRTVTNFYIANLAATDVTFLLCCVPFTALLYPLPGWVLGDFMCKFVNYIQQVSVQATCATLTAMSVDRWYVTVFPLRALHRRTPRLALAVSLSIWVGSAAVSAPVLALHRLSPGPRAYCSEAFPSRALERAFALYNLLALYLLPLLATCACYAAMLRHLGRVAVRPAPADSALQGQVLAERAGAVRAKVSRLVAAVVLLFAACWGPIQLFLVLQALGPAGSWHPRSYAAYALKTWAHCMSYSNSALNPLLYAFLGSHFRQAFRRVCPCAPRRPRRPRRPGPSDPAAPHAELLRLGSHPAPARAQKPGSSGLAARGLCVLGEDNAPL
# Sequence of Beta-2 adrenergic receptor (Homo sapiens) (P07550 whole entry, looked up): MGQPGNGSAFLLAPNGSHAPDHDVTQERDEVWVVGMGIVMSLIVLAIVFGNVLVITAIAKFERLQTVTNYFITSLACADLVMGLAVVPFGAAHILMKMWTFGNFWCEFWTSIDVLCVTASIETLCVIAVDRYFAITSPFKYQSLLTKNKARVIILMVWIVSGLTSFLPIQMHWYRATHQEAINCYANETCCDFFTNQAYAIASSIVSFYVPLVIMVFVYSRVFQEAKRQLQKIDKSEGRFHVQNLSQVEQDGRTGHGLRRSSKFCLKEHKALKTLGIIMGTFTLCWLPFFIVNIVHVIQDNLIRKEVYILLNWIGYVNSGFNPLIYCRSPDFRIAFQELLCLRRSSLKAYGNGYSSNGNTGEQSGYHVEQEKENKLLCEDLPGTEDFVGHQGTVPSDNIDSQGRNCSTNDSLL
# Sequence of D(2) dopamine receptor (Homo sapiens) (P14416 whole entry, looked up): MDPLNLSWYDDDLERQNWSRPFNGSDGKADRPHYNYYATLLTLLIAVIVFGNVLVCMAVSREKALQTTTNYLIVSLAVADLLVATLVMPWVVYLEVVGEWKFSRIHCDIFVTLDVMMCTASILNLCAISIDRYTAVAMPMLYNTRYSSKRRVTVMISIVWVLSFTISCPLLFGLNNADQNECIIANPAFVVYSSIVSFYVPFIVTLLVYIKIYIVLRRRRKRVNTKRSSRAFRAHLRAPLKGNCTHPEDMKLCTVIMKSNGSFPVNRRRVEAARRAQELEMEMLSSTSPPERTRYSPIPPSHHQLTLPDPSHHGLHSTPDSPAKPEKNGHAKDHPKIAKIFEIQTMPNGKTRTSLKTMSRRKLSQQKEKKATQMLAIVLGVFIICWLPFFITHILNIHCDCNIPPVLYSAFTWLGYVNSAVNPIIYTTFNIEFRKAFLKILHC
# Sequence of Gonadotropin-releasing hormone receptor (Homo sapiens) (P30968 whole entry, looked up): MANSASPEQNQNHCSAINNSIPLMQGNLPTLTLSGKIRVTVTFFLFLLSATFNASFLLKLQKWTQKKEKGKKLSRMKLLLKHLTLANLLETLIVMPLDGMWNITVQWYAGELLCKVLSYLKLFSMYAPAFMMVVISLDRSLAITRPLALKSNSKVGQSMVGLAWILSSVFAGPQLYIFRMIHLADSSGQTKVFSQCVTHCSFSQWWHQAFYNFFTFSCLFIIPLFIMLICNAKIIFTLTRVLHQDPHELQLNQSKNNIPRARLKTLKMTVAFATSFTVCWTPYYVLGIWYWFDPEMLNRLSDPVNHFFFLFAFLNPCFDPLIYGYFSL
# Sequence of Muscarinic acetylcholine receptor M1 (Homo sapiens) (P11229 whole entry, looked up): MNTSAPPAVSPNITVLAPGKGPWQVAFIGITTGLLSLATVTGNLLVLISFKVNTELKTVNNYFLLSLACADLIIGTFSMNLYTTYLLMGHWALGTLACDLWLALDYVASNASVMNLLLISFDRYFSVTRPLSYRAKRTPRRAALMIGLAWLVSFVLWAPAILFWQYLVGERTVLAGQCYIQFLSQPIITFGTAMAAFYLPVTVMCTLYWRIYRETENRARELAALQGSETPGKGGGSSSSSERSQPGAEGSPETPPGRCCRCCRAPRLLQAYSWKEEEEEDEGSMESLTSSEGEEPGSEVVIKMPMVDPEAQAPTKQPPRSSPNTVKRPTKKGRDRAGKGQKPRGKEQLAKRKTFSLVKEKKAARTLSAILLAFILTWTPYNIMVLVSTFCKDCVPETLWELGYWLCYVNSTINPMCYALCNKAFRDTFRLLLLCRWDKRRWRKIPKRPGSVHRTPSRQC
# Sequence of 5-hydroxytryptamine receptor 2A (Homo sapiens) (P28223 whole entry, looked up): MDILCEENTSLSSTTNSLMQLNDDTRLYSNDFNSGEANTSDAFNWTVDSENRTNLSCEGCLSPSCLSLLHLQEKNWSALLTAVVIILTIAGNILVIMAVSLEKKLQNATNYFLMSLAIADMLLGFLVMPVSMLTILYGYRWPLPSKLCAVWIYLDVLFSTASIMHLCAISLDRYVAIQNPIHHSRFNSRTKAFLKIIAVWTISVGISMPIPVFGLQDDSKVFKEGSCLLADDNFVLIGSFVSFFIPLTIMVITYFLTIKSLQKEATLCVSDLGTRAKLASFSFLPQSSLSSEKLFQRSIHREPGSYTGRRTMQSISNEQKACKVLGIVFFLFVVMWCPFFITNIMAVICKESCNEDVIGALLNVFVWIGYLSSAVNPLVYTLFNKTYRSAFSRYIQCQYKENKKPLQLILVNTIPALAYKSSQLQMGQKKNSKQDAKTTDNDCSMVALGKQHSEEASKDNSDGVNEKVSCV
Compound,Potency [1],Potency [2],Potency [3],outcome [4],outcome [5],Potency [6],Potency [7],Potency [8],Potency [9],Potency [10],Potency [11],Potency [12],Potency [13],Potency [14],Potency [15],Potency [16],Potency [17],Potency [18],Potency [19]
CCOCC(O)COc1ccc(NC(=O)CC[S+](C)C)cc1 (centres undefined),inactive,inactive,inactive,inactive,inactive,inactive,inactive,inactive,inactive,inactive,inactive,inactive,inactive,inactive,inactive,inactive,inactive,–,–
CN(C)CCN1CCN(c2cccc(Cl)c2)C1=O,inactive,inactive,inactive,inactive,inactive,inactive,inactive,inactive,inactive,inactive,1.83 µM (active),inactive,–,inactive,inactive,inactive,–,inactive,13.3 µM (active)
COc1c(N2C[C@@H]3CCCN[C@@H]3C2)c(F)cc2c(=O)c(C(=O)O)cn(C3CC3)c12,inactive,inactive,inactive,inactive,inactive,inactive,inactive,inactive,inactive,inactive,inactive,inactive,6.5 µM (active),–,inactive,inactive,inactive,–,–
CCN(CC)c1ccc(C(=C2C=CC(=[N+](CC)CC)C=C2)c2ccc(S(=O)(=O)O)cc2S(=O)(=O)[O-])cc1,24.3 µM (active),inactive,inactive,inactive,inactive,inactive,inactive,18.2 µM (active),9.13 µM (active),inactive,inactive,–,inactive,inactive,inactive,inactive,–,–,–
CC(C)c1ccc2oc3nc(N)c(C(=O)O)cc3c(=O)c2c1,inactive,0.944 µM (active),inactive,inactive,inactive,inactive,inactive,inactive,inactive,inactive,inactive,inactive,–,inactive,–,–,inactive,inactive,inactive
O=C(OCCCCCCOC(=O)c1ccccc1)c1ccccc1,inactive,68.6 µM (active),inactive,inactive,inactive,inactive,inactive,inactive,inactive,inactive,inactive,–,–,inactive,inactive,–,inactive,inactive,inactive
C/C(=N\[Si](C)(C)C)O[Si](C)(C)C,inactive,inactive,inactive,inactive,inactive,inactive,inactive,inactive,inactive,inactive,inactive,inactive,inactive,inactive,–,inactive,inactive,inactive,inactive
O=C(Nc1ccc(Cl)c(Cl)c1)C1CC1,inactive,inactive,inactive,inactive,inactive,inactive,inactive,inactive,inactive,inactive,inactive,inactive,inactive,inactive,inactive,inactive,inactive,inactive,inactive

# From PubChem BioAssay (Tox21)
